The values that follow come from PubChem BioAssay (NCATS).

Several values for one entry are separate records, joined by “and”; a condition that tells them apart may be missing. Equal values may be shown once. Results filed as inconclusive are left out. Activity calls are given as the source filed them. Unless noted, the call rests on the fitted dose curve; in most records, active means well fitted curve in the direction sought with a large enough effect; inconclusive means small, poorly fitted or top-dose-only effect, or another doubt; inactive means no such curve, though single readings can be large; an effect the other way counts as inactive or inconclusive.

The nature of assay [1]: qHTS assay for cell viability of the p53RE-bla HCT-116 cell line (AID 743292). Further: on the % scale 0 is the no-effect control and ±100 the full control effect; nearly all actives have a fitted effect of over 55% in size. In short, it runs like this: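 In this qHTS counter-screen, metabolically competent p53RE-bla HCT-116 cells were counted via their ATP content. Compounds were applied for 16 h at 37 C and luciferase-coupled luminescence was measured.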
Assay [2] can be described thus: qHTS assay for measurement of the activity of small molecule inhibitors on Zika virus induced Caspase-3 activity in human iPSC derived neural progenitor cells (hNPCs) (AID 1224857). Further: % of control where 0% means no effect; nearly all actives have a fitted effect of over 65% in size. In a few lines:
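Caspase-3/7 induction by a 6-hour ZIKV infection was quantified with a luminescent Caspase-Glo 3/7 reagent incubated 30 minutes at room temperature. Compounds were preincubated with hNPCs for 1 hour; inhibition was calculated against uninfected and infected control wells.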

Assay [3] can be described thus: qHTS assay for measurement of the activity of small molecule inhibitors on Zika virus induced Caspase-3 activity in human astrocytoma cells (AID 1224859).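 Further: plate controls were ZIKV-infected untreated cells for no effect and uninfected cells for full effect.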 In short, it runs like this:
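In SNB-19 cells plated at 250 cells/well and grown 16-20 h, compounds were applied 1 h before ZIKV (2 FFU/cell). Six hours later caspase-3/7 luminescence was recorded.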

Assay [4] in a line: qHTS assay to identify small molecule inhibitors of chordoma cells - UCH-1 (AID 1259355). Further: on the % scale 0 is the no-effect control and ±100 the full control effect; nearly all actives have a fitted effect of over 55% in size. In a few lines:
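A 48hr growth-inhibition format: each drug tested at 15 concentrations together with added auranofin, camptothecin, doxorubicin, rubitecan and topotecan, with cell viability quantified as CellTiter-Glo luminescence.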

Assay [5] in a line: qHTS assay to identify small molecule inhibitors of chordoma cells - UCH-2 (AID 1259356). Further: on the % scale 0 is the no-effect control and ±100 the full control effect.
The nature of assay [6]: P-glycoprotein substrates identified in KB-3-1 adenocarcinoma cell line, qHTS therapeutic library screen (AID 1346986). Further: nearly all actives have a fitted effect of over 60% in size. To be noted: KB-3-1 parental cells viability, CellTiter-Glo, 72 h; at 44.5 µM (top of the series) unless noted. In a few lines: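 Using luminescence to quantify ATP, parental and P-gp-overexpressing KB cells were compared after 72 h compound titration. KB-8-5-11 was also run with the P-gp inhibitor tariquidar.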

The nature of assay [7]: P-glycoprotein substrates identified in KB-8-5-11 adenocarcinoma cell line, qHTS therapeutic library screen (AID 1346987). Further: nearly all actives have a fitted effect of over 65% in size. Further: potency means the concentration at half of the fitted maximal effect. In a few lines: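 Human cervical adenocarcinoma KB-8-5-11 cells, selected in colchicine to over-express P-gp and assayed without it, were exposed for 72 h to titrated compounds. An ATP-based luminescent viability signal gave AC50.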
Assay [8] in a line: qHTS profiling for inhibitors of Plasmodium falciparum (3D7) proliferation (AID 743322; call rule not given here;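 further: infected erythrocytes exposed to compound for 72 h before lysis; 100% = DMSO vehicle wells and 0% = 0.29 µM artemisinin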). To be noted: P. falciparum 3D7 proliferation; at 28.7 µM (top of the series) unless noted. In short, it runs like this: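 Parasite DNA was quantified by SYBR Green I fluorescence (ex 485, em 535 nm) after overnight lysis in saponin/Triton buffer at room temperature. Cultures at 0.3% parasitemia and 2.5% hematocrit were first exposed to compound for 72 h at 37 C; signals were normalised to artemisinin (0.29 uM) and vehicle wells.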

Assay [9] is described as follows: qHTS profiling for inhibitors of Plasmodium falciparum (DD2) proliferation (AID 743323; call rule not given here). To be noted: lower = more inhibition; at 28.7 µM (top of the series) unless noted. In short, it runs like this: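 Parasite proliferation measured via DNA-dye fluorescence, as uninfected erythrocytes lack DNA. Cultures at 0.3% parasitemia and 2.5% hematocrit incubated 72 h with compound; signal scaled between vehicle and 0.29 uM artemisinin wells.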

Assay [10] in a line: Identifying Small Molecule Inhibitors of Pancreatic Cancer Stem Cells (SN12C, Adherent) (AID 1259358).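 Further: cell survival measured after 48 h of compound exposure.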 In short, it runs like this:
(§1)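 After a 4 h attachment period, compounds were pinned into wells and cultures held 48 h under standard incubator conditions. Viability was then measured as CellTiter-Glo luminescence following 10 min at room temperature.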

The nature of assay [11]: Identifying Small Molecule Inhibitors of Pancreatic Cancer Stem Cells (A278, Adherent) (AID 1259361).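 Further: viability read after 48 h compound exposure; nearly all actives have a fitted effect of over 35% in size.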 In short, it runs like this: as §1
A short description of assay [12]: Natriuretic polypeptide receptor (hNpr1) antagonism - Pilot counterscreen GloSensor control cell line (AID 1347045; calls by dose curve; further: on the % scale 0 is the no-effect control and ±100 the full control effect). In a few lines:
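The SNP-driven cGMP luminescence signal (50 uM, 20 min, room temperature) was measured in GloSensor HEK293 control cells. Compounds were tested as a LOPAC titration series and preincubated for 30-50 min.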

Assay [13] in a line: qHTS profiling for inhibitors of Plasmodium falciparum (HB3) proliferation (AID 743324).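 Further: 100% = DMSO vehicle wells and 0% = artemisinin-treated control wells.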 To be noted: Plasmodium falciparum HB3 blood-stage proliferation; at 28.7 µM (top of the series) unless noted. In a few lines:
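SYBR Green fluorescence (485 ex/535 em) of lysed cultures, incubated overnight at room temperature in the dark, quantifies parasite DNA. Infected erythrocytes at 0.3% parasitemia and 2.5% hematocrit were exposed 72 h; values normalized to DMSO and 0.29 uM artemisinin controls.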

Assay [14] can be described thus: Identifying Small Molecule Inhibitors of Pancreatic Cancer Stem Cells (A2780, Spheroid) (AID 1259357).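 Further: spheroids pre-formed over 14 days in stem cell medium on hydrogel; compound exposure lasted 48 h before the ATP luminescence read; 100% = DMSO treated cells and 0% = wells without cells.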 In a few lines:
(§2)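 Viability is scored by CellTiter-Glo luminescence 48 h after dosing, expressed as percent activity against vehicle and no-cell references. Spheroid formats rely on cells cultured 14 days in stem cell media beforehand.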

The nature of assay [15]: Identifying Small Molecule Inhibitors of Pancreatic Cancer Stem Cells (SN12C, Spheroid) (AID 1259360).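 Further: 100% = DMSO-treated cells and 0% = wells without cells.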 In a few lines: as §2
Assay [16] can be described thus: Identifying Small Molecule Inhibitors of Pancreatic Cancer Stem Cells (Panc1, Adherent) (AID 1259362). Further: potency means the concentration at half of the fitted maximal effect. To be noted: Potency: viability. In short, it runs like this: as §2

As for `Nc1ccc(S(=O)(=O)Nc2nccs2)cc1`, the Potency result in assay [1], in assay [4] and in assay [7] was “inactive” throughout. For the same molecule, the outcome in assay [2], in assay [3], in assay [5] and in assay [6] was inactive.

In the case of `O=c1[nH]cnc2c1ncn2[C@@H]1O[C@H](CO)[C@@H](O)[C@H]1O`, the result in assay [2], in assay [3], in assay [5] and in assay [6] was inactive. For the same molecule, the Potency result in assay [4] and in assay [7] was “inactive” each time.

In the case of `CN(N=O)C(=O)N[C@@H]1[C@@H](O)[C@H](O)[C@@H](CO)O[C@@H]1O`, the outcome in assay [2], in assay [3] and in assay [5] was inactive. Besides, the Potency result in [4] and in [7] was “inactive” throughout.

As to `NC(=O)c1ncn([C@@H]2O[C@H](CO)[C@@H](O)[C@H]2O)c1N`, the remaining parasite growth % (stronger effect = lower value) in assay [8] was determined as 104%. Moreover, the activity, percent of control in assay [9] stood at 121%. For the same molecule, the outcome in assay [2], in assay [3], in assay [5] and in assay [10] was inactive. Further, the Potency entry in [4] and in assay [7] was “inactive” each time. For the same molecule, the IC50 (viability decrease) result in assay [11] was “inactive”.

`CCCCN(CCCC)CCCOC(=O)c1ccc(N)cc1`: the molecule was classed as inactive in assay [2], in assay [3] and in assay [5]. In assay [4], the Potency entry is “inactive”.

On to `CN1CCC[C@@H]1Cc1c[nH]c2ccc(CCS(=O)(=O)c3ccccc3)cc12`, for which the molecule was called inactive in assay [2], in assay [3], in [5] and in assay [6]. The Potency entry in assay [4] and in assay [7] was “inactive” throughout.

In the case of `O=C(O)[C@H](O)c1ccccc1`, the molecule was classed as inactive in assay [2], in [3] and in assay [5]. The Potency result in assay [4] and in assay [7] was “inactive” in each case.

As to `CC1(C)OC(=O)NC1=O`, the outcome in assay [2], in [3] and in assay [5] was inactive. In addition, the Potency entry in assay [4] and in [7] was “inactive” throughout.

As to `CCN(CC)CCNC(C(=O)OCCC(C)C)c1ccccc1` (stereo unspecified), the result in [2], in [3] and in assay [5] was inactive. The Potency result in [4] is “inactive”.

Turning to `COCCOC(=O)C1=C(C)NC(C)=C(C(=O)OC/C=C/c2ccccc2)C1c1cccc([N+](=O)[O-])c1` (stereo unspecified), the result in [2], in [3] and in assay [5] was inactive. Further, the Potency entry in assay [4] is “inactive”.

Regarding `CC1(C)CO[C@@H](CC(=O)O)CN1`, the result in assay [2], in [3] and in assay [5] was inactive. Further, the Potency result in assay [4] and in assay [7] was “inactive” in each case.

On to `CCN(CC)C(=O)Nc1ccc(OCC(O)CNC(C)(C)C)c(C(C)=O)c1` (stereo unspecified), for which the molecule was called inactive in assay [2], in [3] and in [5]. For the same molecule, the Potency result in assay [4] and in [7] was “inactive” each time.

For `COc1ccc(Cl)cc1C(=O)NCCc1ccc(S(=O)(=O)NC(=O)NC2CCCCC2)cc1`, the Potency entry in assay [1], in [4] and in [7] was “inactive” each time. Moreover, the call in assay [2], in assay [3], in [5], in assay [6] and in assay [12] was inactive.

For the molecule `COc1ccc2[nH]c(S(=O)Cc3ncc(C)c(OC)c3C)nc2n1` (stereo unspecified), the molecule was called inactive in assay [2], in assay [3], in assay [5] and in assay [6]. Moreover, the Potency entry in [4] and in assay [7] was “inactive” in each case.

For `OCC(O)CN1CCN(c2ccccc2)CC1` (stereo unspecified), the call in [2], in assay [3] and in [5] was inactive. Moreover, the Potency result in [4] and in assay [7] was “inactive” in each case.

For `Cc1ccc2nc(N)[nH]c(=O)c2c1Sc1ccncc1`, the result in assay [2], in assay [3] and in assay [5] was inactive. Also, in assay [4], the Potency result was “inactive”.

For the molecule `CCN(CC)CCCC(C)Nc1c2ccc(Cl)cc2nc2ccc(OC)cc12` (stereo unspecified), the call in [2], in assay [3] and in assay [5] was inactive. The Potency result in assay [4] was “inactive”. For the same molecule, the Potency in assay [7] was 6.32 µM (active).

On to `C[C@@H]1C[C@H]2[C@@H]3C[C@H](F)C4=CC(=O)C=C[C@]4(C)[C@@]3(F)[C@@H](O)C[C@]2(C)[C@@]1(O)C(=O)CO`, for which the outcome in [2], in assay [3], in assay [5] and in [6] was inactive. Moreover, the Potency entry in assay [4] and in assay [7] was “inactive” in each case.

As to `CC(=O)O[C@@]12CO[C@@H]1C[C@H](O)[C@@]1(C)C(=O)[C@H](O)C3=C(C)[C@@H](OC(=O)[C@H](O)[C@@H](NC(=O)OC(C)(C)C)c4ccccc4)C[C@@](O)([C@@H](OC(=O)c4ccccc4)[C@H]21)C3(C)C`, the remaining parasite growth % (stronger effect = lower value) in assay [8] is 7.64% and -0.123%. Further, the activity, percent of control in assay [9] is 14.2% and 11.9%. In addition, the remaining proliferation (% of control), lower = more inhibition in [13] is 0.549% and 1.1%. The molecule was called inactive in assay [2], in [3], in [5], in [14], in assay [10] and in [15]. The Potency entry in assay [4] is “inactive”. The IC50 (viability decrease) entry in assay [11] is “inactive”. In addition, the Potency in assay [7] is 6.51 µM (active) and 4.11 µM (active).

As for `O=C1Nc2ccc(Cl)cc2[C@@](C#CC2CC2)(C(F)(F)F)O1`, the remaining parasite growth % (stronger effect = lower value) in [8] is 6.68% [at 57.5 µM]. Also, the activity, percent of control in assay [9] came out at 22.7% [at 57.5 µM]. This molecule showed a remaining proliferation (% of control), lower = more inhibition in assay [13] of 11.8% [at 57.5 µM]. Besides, the outcome in [2], in assay [3] and in assay [5] was inactive. Moreover, the Potency entry in assay [4] is “inactive”. In addition, the IC50 (viability decrease) in assay [11] was 48.1 µM (active). For the same molecule, the Potency in assay [16] is 48.1 µM (active).

Take `CCN(CC)CCNC(=O)c1cc(Cl)c(N)cc1OC`: the result in assay [2], in assay [3], in assay [5], in assay [6] and in [12] was inactive. Besides, the Potency entry in [4] and in assay [7] was “inactive” throughout.

On to `O=C1NC(=O)[C@@]2(CCOc3ccc(F)cc32)N1`, for which the molecule was called inactive in [2], in assay [3] and in assay [5]. The Potency result in [4] was “inactive”.

For the molecule `COc1cc2[nH]c(=O)[nH]c(=O)c2cc1OC`, the result in assay [2], in [3] and in assay [5] was inactive. The Potency entry in assay [4] and in [7] was “inactive” throughout.

As for `CC(C)(C)NCC(O)COc1ccc(NC(=O)NC2CCCCC2)cc1` (stereo unspecified), the outcome in assay [2], in [3] and in assay [5] was inactive. Further, the Potency result in assay [4] and in [7] was “inactive” in each case.

`O=c1cc[nH]c(=S)[nH]1`: the call in assay [2], in assay [3] and in assay [5] was inactive. Also, the Potency entry in assay [4] and in assay [7] was “inactive” in each case.

Regarding `CS(=O)(=O)c1ccc([C@@H](O)[C@@H](CF)NC(=O)C(Cl)Cl)cc1`, the call in assay [2], in [3] and in assay [5] was inactive. The Potency result in assay [4] and in assay [7] was “inactive” in each case.
